Records with an inconclusive call do not appear. The source made the active and inactive calls. The call rests on the fitted dose curve; in most records, active means well fitted curve in the direction sought with a large enough effect; inconclusive means small, poorly fitted or top-dose-only effect, or another doubt; inactive means no such curve, though single readings can be large; an effect the other way counts as inactive or inconclusive.
Assays:
[1] = BET inhibitor-based combinations targeting novel dependencies in MECOM-rearranged (r) AML: SET-2 cell line (AID 2202231); conditions: SET-2 AML cells viability, CellTiter-Glo luminescence, 48 h; viability: hits give low values, concentration not given here; further: nearly all actives have a fitted effect of over 35% in size; further: potency means the concentration at half of the fitted maximal effect;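 on viability: plate controls were DMSO treated cells for no effect and wells without cells for full effect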
Method in brief: (§1)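 Luminescent ATP readout (CellTiter-Glo) after 48 hr drug exposure gives viability. Curves span 11 concentrations and are normalized to DMSO and empty wells. Activity is reported as area under the curve and its Z-transform within each cell line.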

[2] = BET inhibitor-based combinations targeting novel dependencies in MECOM-rearranged (r) AML: MV-4-11 cell line (AID 2202233); conditions: MV-4-11 AML viability, CellTiter-Glo luminescence, 48 h; series mostly up to 46 µM; further: nearly all actives have a fitted effect of over 45% in size; further: potency means the concentration at half of the fitted maximal effect
Method in brief: (§2)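 Luminescent ATP readout (CellTiter-Glo, 15 min at room temperature) after 48 hr drug exposure gave viability. Dose-response curves, normalized to DMSO and empty-well controls, were summarized as area under the curve and its mean-centred Z-score.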

[3] = BET inhibitor-based combinations targeting novel dependencies in MECOM-rearranged (r) AML: HNT-34 cell line (AID 2202234); conditions: HNT-34 AML viability, CellTiter-Glo luminescence, 48 h; series mostly up to 46 µM; further: nearly all actives have a fitted effect of over 35% in size; further: potency means the concentration at half of the fitted maximal effect
Method in brief: as §2

[4] = BET inhibitor-based combinations targeting novel dependencies in MECOM-rearranged (r) AML: UCSD-AML1 cell line (AID 2202235); conditions: UCSD-AML1 AML cells viability, CellTiter-Glo, 48 h; series mostly up to 46 µM; further: nearly all actives have a fitted effect of over 40% in size; further: potency means the concentration at half of the fitted maximal effect
Method in brief: as §2

[5] = BET inhibitor-based combinations targeting novel dependencies in MECOM-rearranged (r) AML: AML-191 cell line (AID 2202236; further: nearly all actives have a fitted effect of over 35% in size; further: potency means the concentration at half of the fitted maximal effect); conditions: AML-191 viability, CellTiter-Glo luminescence, 48 h; series mostly up to 46 µM
Method in brief: as §1

[6] = BET inhibitor-based combinations targeting novel dependencies in MECOM-rearranged (r) AML: AML-194 cell line (AID 2202237; further: nearly all actives have a fitted effect of over 40% in size; further: potency means the concentration at half of the fitted maximal effect); conditions: AML-194 (MECOM-r AML) viability, CellTiter-Glo, 48 h; series mostly up to 46 µM
Method in brief: as §1

[7] = BET inhibitor-based combinations targeting novel dependencies in MECOM-rearranged (r) AML: OCI-AML3 cell line (AID 2202232); conditions: CellTiter-Glo luminescence, 48 h; Potency: OCI-AML3 viability; series mostly up to 46 µM;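 further: plate controls were DMSO vehicle wells for no effect and wells without cells for full effect; nearly all actives have a fitted effect of over 35% in size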
Method in brief: as §1

CCN(C)S(=O)(=O)Nc1ccc(F)c(C(=O)c2c[nH]c3ncc(-c4cnc(C5CC5)nc4)cc23)c1F
active: Potency [1] 18.6 µM | Potency [2] 23.5 µM | Potency [3] 4.17 µM | Potency [4] 20.9 µM | Potency [5] 16.6 µM

CSC[C@H]1CN(Cc2c[nH]c3c(N)ncnc23)C[C@@H]1O
inactive: viability [1] 110% | Potency [2] | Potency [3] | Potency [4] | Potency [5]

Cc1cc(C)cc(Oc2ccc(CNC(=O)[C@H](C)N)cc2C)c1
active: Potency [2] 18.6 µM
inactive: viability [1] 109%

Cn1c(-c2ccccc2C(F)(F)F)nnc1C12CCC(c3noc(C4CC(F)(F)C4)n3)(CC1)CC2
inactive: viability [1] 105% | Potency [3] | Potency [4] | Potency [5] | Potency [6]
active: Potency [2] 16.6 µM

C=CC(=O)N1CCc2ccc(-n3c(=O)ccc4cnc5ccc(-c6cnn(C)c6)cc5c43)cc21
active: Potency [1] 0.456 µM | Potency [2] 0.288 µM | Potency [3] 0.407 µM | Potency [4] 0.229 µM | Potency [5] 0.812 µM | Potency [6] 0.574 µM

CC[C@H](CC[C@@H](C)[C@H]1CC[C@H]2[C@@H]3CC=C4C[C@@H](O)CC[C@]4(C)[C@H]3CC[C@]12C)C(C)C
inactive: viability [1] 104% | Potency [2] | Potency [3] | Potency [4] | Potency [5] | Potency [6]

CONC(=O)c1ccccc1Nc1cc(Nc2cc(C)nn2C(C)C)ncc1Cl
inactive: viability [1] 86.2%
active: Potency [2] 14.8 µM

CN[C@@H](C)C(=O)N[C@@H]1C(=O)N(Cc2c(C)ccc3ccccc23)c2ccc(C#N)cc2N(C(C)=O)[C@H]1C
inactive: viability [1] 102% | Potency [7] | Potency [4] | Potency [6]

O=S(=O)(NCCNC/C=C/c1ccc(Br)cc1)c1cccc2cnccc12
active: Potency [1] 14.8 µM | Potency [2] 14.8 µM

CNC(=O)[C@H](Cc1c[nH]c2ccccc12)NC(=O)[C@@H](CC(=O)NO)CC(C)C
inactive: viability [1] 112% | Potency [7] | Potency [5] | Potency [6]

CN(C)Cc1cccc(N=C(c2ccccc2)c2c(O)[nH]c3cc(C(=O)N(C)C)ccc23)c1
active: Potency [1] 20.9 µM | Potency [2] 6.61 µM | Potency [3] 14.8 µM

C[C@H](NC(=O)[C@H]1NCC[C@@H]1O)c1ccc(-c2noc(CCC3CCCC3)n2)cc1
inactive: outcome [1] inactive; activator; fitted 0.0033 uM | Potency [2] | Potency [4] | Potency [6]
active: Potency [5] 20.9 µM

COc1ccc2c(c1)CC[C@@H]1[C@@H]2CC[C@]2(C)[C@@H](NCCCCCCN3C(=O)C=CC3=O)CC[C@@H]12
inactive: viability [1] 113% | Potency [2] | Potency [3] | Potency [4] | Potency [5] | Potency [6]

Cc1nc2ccc(CN(C)c3ccc(C(=O)N[C@@H](CCC(=O)O)C(=O)O)s3)cc2c(=O)[nH]1
active: Potency [1] 0.0468 µM | Potency [2] 0.0468 µM | Potency [4] 0.0468 µM | Potency [6] 0.332 µM
inactive: Potency [3]

C[C@H](CCC(=O)O)[C@H]1CC[C@H]2[C@@H]3[C@H](O)C[C@@H]4C[C@H](O)CC[C@]4(C)[C@H]3CC[C@]12C
inactive: viability [1] 104% | Potency [2] | Potency [3] | Potency [4] | Potency [5] | Potency [6]

CN1CCC(c2c(O)cc(O)c3c(=O)cc(-c4ccccc4Cl)oc23)C1CO (configuration not stated)
active: Potency [1] 1.32 µM | Potency [2] 0.934 µM | Potency [3] 0.833 µM | Potency [4] 1.05 µM | Potency [5] 0.662 µM | Potency [6] 1.05 µM

Fc1ccc(-c2csc3ncnc(NCc4ccc5c(c4)OCO5)c23)cc1
active: Potency [1] 5.9 µM | Potency [2] 20.9 µM | Potency [4] 20.9 µM | Potency [5] 16.6 µM

CC[C@H](C)C(=O)O[C@H]1C[C@H](O)C=C2C=C[C@H](C)[C@H](CC[C@@H](O)C[C@@H](O)CC(=O)O)[C@H]21
inactive: viability [1] 113% | Potency [2] | Potency [3] | Potency [4] | Potency [6]

O=C(NCc1ccccc1)[C@H](Cc1ccccc1)NC(=O)[C@H]1O[C@@H]1C(=O)NCCc1ccc(O)cc1
inactive: viability [1] 105% | Potency [4] | Potency [5] | Potency [6]
active: Potency [2] 23.5 µM

COc1nc(OCc2cccc(-c3ccccc3)c2C)ccc1CNCCNC(C)=O
active: Potency [1] 26.3 µM | Potency [2] 16.6 µM | Potency [3] 26.3 µM | Potency [4] 20.9 µM | Potency [5] 18.6 µM | Potency [6] 26.3 µM

CC(c1cc2ccccc2s1)N(O)C(N)=O (configuration not stated)
inactive: viability [1] 106% | Potency [2] | Potency [3] | Potency [4] | Potency [6]

O=C1OC2(CCC(C(=O)Nc3ccn(-c4ccccc4F)n3)CC2)c2cnccc21 (configuration not stated)
active: Potency [2] 3.32 µM | Potency [5] 18.6 µM
inactive: viability [1] 90.4% | Potency [4]

From PubChem BioAssay (NCATS)
